Compound activity as filed in PubChem BioAssay.
In the library only some 15% were active in any assay of this set; here they are far more common.
Pf growth 96h: P. falciparum growth inhibition at 96 hour, primary screen for plastid delayed-death inhibitors; P. falciparum luciferase reporter growth, 96 h; Potency, µM (titrated, usually from 28.7 µM), inactives show at the top dose activity change, negative = inhibition, actives largely listed as inhibitors; 320,000 compounds, 6.9% hits; note: potency is the fitted concentration of half-maximal effect; % is set by controls: 0 for no effect and ±100 for the full control effect
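Two parasite generations (96 h, 37 C, 5% CO2) of compound exposure in infected erythrocytes (0.05% parasitemia, 2% hematocrit). Luciferase-reporter P. falciparum; decreased luminescence indicates inhibited growth, aimed at apicoplast-acting delayed death.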
SARS PLpro yeast: inhibitors of SARS-CoV papain-like protease in yeast. S. cerevisiae expressing SARS-CoV PLpro, growth rescue. Potency, µM (series often up to 32.9 µM), inactives show at the top dose activity, positive = growth rescue, most hits filed as activators. 330,000 compounds, 0.19% hits. AID 485353; calls by dose curve; note: potency is the fitted concentration of half-maximal effect; 0% is about no effect; nearly all actives have a fitted effect of over 55% in size
HCV inhibitor: inhibitors of hepatitis C virus infection; Huh7.5.1 HCVcc-Cre infection, luciferase reporter, 44 h; Potency, µM (doses to about 41.8 µM), for inactives: top-dose activity change, negative = inhibition, usual class: inhibitors; 340,000 compounds, 3.4% hits; AID 651820; note: potency is the fitted concentration of half-maximal effect; % is set by controls: 0 for no effect and ±100 for the full control effect
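Seed cells (1,000/well) for 4 h; treat with compound and infect with HCVcc-Cre, moi about 0.5. Incubate 44 h, then detect luciferase activity.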
HCMV inh: blocks human cytomegalovirus replication; activity change, negative = inhibition, % at 57.5 µM; HFF cells, HCMV-luciferase reporter, 72 h; active compounds read low; 410,000 compounds, 4.5% hits; in the data active = activity change below about -60%; inconclusive = no clear call, values can overlap the other calls; inactive = above about -39%; note: % is set by controls: 0 for no effect and ±100 for the full control effect
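Luciferase read-out from HCMV-luciferase-infected HFFs (MOI 1 PFU/cell) 72 h post infection at 37C; compounds added after 16 h cell attachment; activity normalized between buffer-only basal and Salinomycin (10uM) inhibitor controls.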
Pf growth 48h: P. falciparum growth inhibition at 48 hours (one generation). P. falciparum luciferase growth in erythrocytes, 48 h. Potency, µM (doses to about 28.7 µM), for inactives: at the top dose activity change, negative = inhibition, most hits filed as inhibitors. 310,000 compounds, 5.9% hits. AID 504832; note: potency is the fitted concentration of half-maximal effect; % is set by controls: 0 for no effect and ±100 for the full control effect
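Luciferase-expressing parasites in RBCs, 2% Hct / 0.1% parasitemia final; RPMI 1640 + 0.5% Albumax; 37 C, 5% CO2, one generation; luminescence read-out, lower signal = inhibition.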
Sm TGR inh: S. mansoni TGR enzyme inhibition. 360,000 compounds, 3% hits. Potency, µM (titrated, usually from 114 µM), inactives show at the top dose activity change, negative = inhibition, hits mostly inhibitors. AID 485364. purified TGR, DTNB reduction, TNB absorbance 405 nm. Q962Y6; note: potency is the fitted concentration of half-maximal effect; % is set by controls: 0 for no effect and ±100 for the full control effect; nearly all actives have a fitted effect of over 60% in size
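First, TGR (20 nM dispensed) and NADPH were mixed with compound. Second, a 15 min room-temperature incubation followed. Third, further NADPH and then DTNB were added to start the reaction. Finally, TNB absorbance was monitored kinetically.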
Numbers without * were called inactive; ? = inconclusive; nt = no result shown; [ ] = dose if it differs, or a comment. Unless noted, calls come from the whole dose curve; as a rule, active = well fitted curve in the direction sought with a large enough effect; inconclusive = small, poorly fitted or top-dose-only effect, or another doubt; inactive = no such curve, though single readings can be large; an effect the other way counts as inactive or inconclusive.

SMILES	Pf growth 96h	SARS PLpro yeast	HCV inhibitor	HCMV inh	Pf growth 48h	Sm TGR inh
COCCCNC(=O)C1CCC(=O)N1Cc1ccccc1Cl (stereo unspecified)	12µM*	1%	1%	12	24%	1%
CSc1ncccc1C(=O)Nc1cccc(S(=O)(=O)N2CCCCC2)c1	10µM*	0%	?	0	12µM*	-4%
COc1ccc(OC)c(N2Cc3ccccc3C2)c1	12µM*	10%	?	-1	5.9µM*	?
Cc1cc(NC(=O)CCSc2ccc(Cl)cc2)no1	10%	0%	1%	2	-19%	nt
O=C(CSc1ccc(S(=O)(=O)N2CCOCC2)cn1)Nc1ccc(OC(F)F)cc1	-13%	3%	6%	-29	-24%	18%
COc1ccc(-c2cc(C(F)(F)F)nc(N3CCN(c4ccc(F)cc4)CC3)n2)cc1OC	nt	20%	-10%	32	nt	9%
Cc1ccc([C@@H]2C[C@H]3[C@@H](CN2S(=O)(=O)c2ccc(C)cc2)C(=O)C[C@@H](c2ccccc2)N3S(=O)(=O)c2ccc(C)cc2)cc1	nt	nt	nt	-12	nt	nt
Nc1c(C(=O)NCc2ccco2)c2nc3ccccc3nc2n1CCc1ccc(F)cc1	?	12%	-18%	-28	nt	?
O=C(COn1nnc2ccc(S(=O)(=O)N3CCOCC3)cc21)Nc1c(F)c(F)c(F)c(F)c1F	-19%	0%	4%	13	15%	0%
CC1(C(=O)NS(=O)(=O)c2ccccc2Cl)CCN1C(=O)c1ccccc1CCc1ccccc1 (stereo unspecified)	nt	nt	nt	-30	nt	nt
COc1cccc(-c2nc(-c3ccc(NC(=O)c4cccs4)cc3)no2)c1	4.1µM*	-1%	?	-25	16%	-1%
CCC(C)C(=O)Nc1ccc([N+](=O)[O-])cc1OC (stereo unspecified)	39%	1%	-24%	14	4%	-5%
CC(C)(C)NC(=O)c1cc([N+](=O)[O-])ccc1N1CCCCC1	?	-6%	-5%	-6	?	-10%
Cc1ccc2[nH]c(C(=O)Nc3ccc(F)cc3)cc2c1	8.3µM*	1%	-23%	-34	-11%	-18%
Cc1ccc(CNC(=O)CCc2cn(Cc3ccc(C)cc3)c3ccccc23)cc1	nt	nt	nt	6	nt	1%
Cc1ccccc1C1c2[nH]c3ccccc3c2C[C@H]2C(=O)N(C3CC3)CC(=O)N12 (stereo partly specified)	3.7µM*	0%	1%	22	12µM*	0%
Cc1c(C(=O)Nc2ccc(F)c(C(F)(F)F)c2)sc2nc(-c3ccccc3)cn12	nt	nt	nt	-98*	nt	0%
CCc1ccc(CNC(=O)CCCn2c(=O)c3cccn3c3cccnc32)cc1	-20%	-3%	10µM*	12	-6%	7%
O=C(O)C1C2CCC(O2)C1C(=O)Nc1ccc(F)c(Cl)c1 (stereo unspecified)	12µM*	2%	9%	-2	9%	4%
Cc1ccc(S(=O)(=O)N2CCC(=O)N(CCOCc3cccc(F)c3)CC2)cc1	-24%	-1%	-1%[8.37 µM]	-7	13%	0%
CC/C(=N/Nc1cccc(C)c1)c1cnnc(SC)n1	-101%	-1%	10µM*	-68*	?	2%
CC1SC2(NC1=O)C1CC3CC(C1)CC2C3 (stereo unspecified)	?	2%	-3%	7	-9%	-10%
O=C1c2cccc3cccc(c23)C(=O)N1CCN1CCN(CC(O)COc2ccc3ccccc3c2)CC1 (stereo unspecified)	?	-17%	11µM*	-63*	?	-7%
COCc1ccc(C(=O)N(C)C2CCCN(Cc3ccccc3F)C2)o1 (stereo unspecified)	2.9µM*	1%	-30%	-19	?	-13%
Cc1ccc(S(=O)(=O)N2CCN(c3nc(-c4cccs4)nc4ccccc34)CC2)cc1	nt	nt	nt	-10	nt	nt
SMILES	Pf growth 96h	SARS PLpro yeast	HCV inhibitor	HCMV inh	Pf growth 48h	Sm TGR inh
c1ccc2c(c1)nc(N1CCOCC1)c1nncn12	?	-3%	?	-16	nt	-1%
CCCCOCCCNC(=O)C[C@@H]1C[C@@]2(C(=O)OCC)CCC=C2N(Cc2cccc3ccccc23)C1=O	nt	nt	nt	-18	nt	nt
Cc1nc(SCC(=O)NCC2COc3ccccc3O2)c2c(C)c(C)sc2n1 (stereo unspecified)	30%	2%	5%	5	5%	-2%
CCOC(=O)c1c(O)c2cc(Cl)ccc2n(CC)c1=O	?	0%	-6%	-8	-20%	6%
N#Cc1cc(-c2ccccc2)nn1-c1ccccc1	-5%	12%	?	21	8%	0.63µM*
O=[N+]([O-])c1ccc(N2CCN(Cc3ccncc3)CC2)cc1	19%	0%	0%	-90*	24%	-2%
Cc1cc(C(F)F)n2nc(C(=O)Nc3c(C)cccc3C)nc2n1	nt	nt	nt	15	nt	3%
C1=C(c2ccccc2)CCN(c2nc3ccccc3n3cnnc23)C1	6%	7%	0%	-2	nt	3.5µM*
COCCn1c(SCC(=O)c2c[nH]c3ccccc23)nnc1-c1ccncc1	?	5%	5%	nt	?	1%
O=C(CCl)N=c1sccn1Cc1ccccc1Cl	0.74µM*	-2%	0.56µM*	-91*	0.26µM*	0%
COc1cccc(CNS(=O)(=O)c2ccc(S(=O)(=O)N3CCCC3)cc2)c1	?	0%	-4%	7	?	45µM*
CCN(CC)S(=O)(=O)c1ccc(C)c(NCC(=O)Nc2ccc(C#N)c(Cl)c2)c1	5.2µM*	-9%	13µM*	?	?	-6%
COc1cccc(C(=O)N2CCN(Cc3ccccc3C(F)(F)F)CC2)c1	1.5µM*	-11%	17%	15	-1%	0%
CC(C)N(Cc1ccccc1)S(=O)(=O)c1cccs1	27%	-1%	-3%	-20	-2%	-23%
Cc1cc(Cl)ccc1OCC(=O)NNC(=O)c1cnccn1	8.3µM*	15%	-13%	?	?	12%
Cc1ccc(OCCN(C)C(=O)C2CCC(=O)N(CCCN3CCOCC3)C2)cc1 (stereo unspecified)	?	7%	?	21	?	-15%
